# Screening data (PubChem BioAssay)
# GLP-1R agonist: qHTS of GLP-1 Receptor Agonists | Glucagon-like peptide 1 receptor (Homo sapiens), P43220 | HEK293 GLP-1R CRE-luciferase, luminescence, 4-6 h; cells express a hypersensitive GLP-1R form | Potency, µM (top dose mostly 45.6 µM), for the others: at the top dose activation, most hits filed as activators | 380,000 tested, 0.007% active | AID 624172, 2012; also: % of control where 0% means no effect
# Target sequence (P43220 whole entry, looked up): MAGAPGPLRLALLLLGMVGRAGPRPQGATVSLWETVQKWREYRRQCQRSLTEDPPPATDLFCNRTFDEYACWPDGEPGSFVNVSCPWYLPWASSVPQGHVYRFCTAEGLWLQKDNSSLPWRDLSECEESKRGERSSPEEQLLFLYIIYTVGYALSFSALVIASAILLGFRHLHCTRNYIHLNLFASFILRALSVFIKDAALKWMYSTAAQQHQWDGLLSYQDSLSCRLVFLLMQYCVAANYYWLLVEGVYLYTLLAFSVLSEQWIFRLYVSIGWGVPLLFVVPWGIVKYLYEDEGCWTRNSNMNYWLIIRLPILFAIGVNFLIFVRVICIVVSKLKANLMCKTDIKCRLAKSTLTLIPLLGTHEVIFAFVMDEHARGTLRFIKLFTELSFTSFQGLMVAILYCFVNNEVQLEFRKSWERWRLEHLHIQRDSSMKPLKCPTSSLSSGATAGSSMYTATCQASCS
# GLP-1R inv ag: qHTS of GLP-1 Receptor Inverse Agonists (Inhibition Mode); Potency, µM (titrated, usually from 38.3 µM), inactives show top-dose activity change, negative = inhibition, most hits filed as inhibitors; 410,000 tested, 1.6% active; HEK293 GLP-1R CRE-luciferase, luminescence, 24 h; GLP-1R form is constitutively active; Glucagon-like peptide 1 receptor (Homo sapiens), P43220; also: % is scaled to controls: 0 for no effect and ±100 for the full control effect; nearly all actives have a fitted effect of over 55% in size
#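 HEK293 cells stably co-expressing a cAMP-responsive luciferase reporter and constitutively active GLP-1R were seeded, incubated 12 h, then exposed to compounds for 24 h at 37 C. Luminescence was read 12 min after detection reagent; inverse agonists lower signal.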
# RORgamma inh: qHTS for inhibitors of ROR gamma transcriptional activity | Nuclear receptor ROR-gamma (Mus musculus), P51450 | Drosophila S2 Gal4-RORgamma UAS-luciferase reporter, 20 h | Potency, µM (top dose mostly 53.6 µM), without a hit: top-dose activity change, negative = inhibition, usual class: inhibitors | 310,000 tested, 5.4% active | AID 2551, 2010; also: % is scaled to controls: 0 for no effect and ±100 for the full control effect; nearly all actives have a fitted effect of over 60% in size
#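 Drosophila S2 cells stably expressing Gal4-DBD/mouse RORγ fusion under metallothionein promoter plus UAS-luciferase; compound 1 h, then 700 uM CuSO4 induction for 20 h at ambient temperature; inhibition read as reduced luminescence.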
# VP16 counter: VP16 counterscreen qHTS for inhibitors of ROR gamma transcriptional activity; 310,000 tested, 3.5% active; Potency, µM (titrated, usually from 53.6 µM), for inactives: at the top dose activity, negative = inhibition, hits mostly inhibitors; Drosophila S2 Gal4-VP16 UAS-luciferase, luminescence, 20 h;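 also: Gal4-VP16 expression switched on by copper sulfate through the metallothionein promoter; % is scaled to controls: 0 for no effect and ±100 for the full control effect; nearly all actives have a fitted effect of over 50% in size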
# GLP1R cytotox: qHTS of GLP-1 Receptor Inverse Agonists: Cytotox Screen | HEK293 cAMP-luciferase reporter cells, luminescence, 24 h | Potency, µM (titrated, usually from 38.3 µM), inactives show at the top dose activity change, negative = inhibition, most hits filed as inhibitors | 410,000 tested, 0.13% active | AID 624418, 2012;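 also: loss of luciferase light is scored as toxicity; % is scaled to controls: 0 for no effect and ±100 for the full control effect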
#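 Quantitative HTS format, 1536 wells, 200 cells/uL seeded. Compounds: 23 nL, 24 h, 37 °C. Detection: luciferase reagent, luminescence at 12 min RT; decreased signal taken as cytotoxic.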
# An asterisk follows results filed as active; ? = inconclusive; nt = no result given; [ ] = remark or other dose. An excerpt weighted towards active compounds, which were near 5.9% of everything screened. Calls follow the shape of the dose curve; as a rule, active = well fitted curve in the direction sought with a large enough effect; inconclusive = small, poorly fitted or top-dose-only effect, or another doubt; inactive = no such curve, though single readings can be large; an effect the other way counts as inactive or inconclusive. Potency is read from the fitted curve at half-maximal effect.
SMILES,GLP-1R agonist,GLP-1R inv ag,RORgamma inh,VP16 counter,GLP1R cytotox
Cc1cc(Nc2ncc(Cl)cc2Cl)n(-c2ccccc2C)n1,19%,?,8.9µM*,?,81%
COc1ccccc1NS(=O)(=O)c1cccc(C(=O)N/N=C/c2ccc3c(c2)OCCO3)c1,0%,-4%,-7%,-5%,-19%
CN(C)CCCn1c(=O)n(Cc2ccco2)c(=O)c2c3c(sc21)CCCCC3,16%,4.5µM*,-7%,-4%,-4%
COc1ccc(-n2c(=O)c(C)nc3cnc(Nc4cccc(OC)c4)nc32)cc1,nt,nt,26%,-2%,nt
Cc1ccc(-c2cn(-c3cccc(Cl)c3)c(S(=O)(=O)CC(=O)Nc3ccccc3F)n2)cc1,nt,?,nt,nt,5%
CCc1nnc(NC(=O)CSc2ncc(-c3ccccc3)n2CC)s1,6%,-11%,11µM*,?,-3%
CCc1ccc2nc(N(CCN(CC)CC)C(=O)c3ccco3)sc2c1,nt,?,nt,nt,-22%
C/C(=N\N=C(/N)SC1CC(=O)N(c2ccc(Cl)cc2)C1=O)c1cccs1 (centres undefined),-5%,?,13µM*,?,4%
C/C(=N\NC(=O)c1ccccc1[N+](=O)[O-])c1ccc(Br)s1,11%,-21%,19%,-11%,-5%
COc1ccc(C(=O)N2CCN(c3ccc([N+](=O)[O-])c(NCCc4ccc(OC)c(OC)c4)c3)CC2)cc1,6%,-2%,?,4µM*,2%[1.53 µM]
CC(C)(C)C(=O)Oc1ccc(S(=O)(=O)Nc2ccccc2C(=O)NCC(=O)O)cc1,-1%,nt,6%,3%,nt
CC(=O)Nc1ccc(S(=O)(=O)Nc2ccc3c(c2)C(=O)OC3)cc1,nt,nt,?,11µM*,nt
COc1ccc(-c2cn3nc(N4CCCC(C(=O)NCc5ccccc5OC)C4)sc3n2)cc1 (centres undefined),nt,10%,nt,nt,-4%
O=C(CSCCO)Nc1ccc(C23CC4CC(CC(C4)C2)C3)cc1,22%,-2%,-2%,8.9µM*,8%
c1ccc(C[C@H]2CNCCN2CCc2cccc3ccccc23)cc1,6%,11µM*,nt,nt,-23%
NCCCC(N)CC(=O)NCC1NC(=O)C(CO)NC(=O)C(N)CNC(=O)C(C2CCN=C(N)N2)NC(=O)/C(=C/NC(N)=O)NC1=O (centres undefined),-1%,nt,28%,-2%,nt
Nc1nonc1-c1nc2ccccc2n1Cc1cccc(Cl)c1,nt,6%,nt,nt,-2%
Cc1ccc(Cn2c(CCNc3nc(-c4ccc(Cl)c([N+](=O)[O-])c4)cs3)nc3cc(Cl)c(Cl)cc32)cc1,-1%,?,nt,nt,-17%
CN(C)CCNC(=O)c1cc2sc3ccccc3c2s1,2%,3.2µM*,-22%,-5%,?
CCOC(=O)c1cc2c(nc1NC(=S)Nc1ccccc1)CC(C)(C)OC2,3%,0%,2.8µM*,?,-4%
COc1ccc(-n2c(=S)[nH]c3cc(C(=O)N4CCN(c5ccccc5)CC4)ccc3c2=O)cc1,1%,5%,10µM*,?,-3%
O=C(Cn1cc(SCc2ccc(F)cc2)c2ccccc21)N1CCCCCC1,nt,?,nt,nt,1%
COCCSc1nnc(NC(=O)CSCc2ccccc2)s1,-1%,7%,7.9µM*,?,-10%
S=c1[nH]nc(COc2ccc(Cl)cc2)n1-c1ccc(Cl)cc1,-1%,-28%,5.6µM*,?,-26%
COc1ccccc1OCC1CNC(=O)O1 (centres undefined),-2%,nt,nt,nt,nt
SMILES,GLP-1R agonist,GLP-1R inv ag,RORgamma inh,VP16 counter,GLP1R cytotox
COc1ccc(N(C(=O)c2cc(OC)c(OC)c(OC)c2)S(=O)(=O)c2ccc(C)cc2)cc1,nt,?,nt,nt,0%
COc1ccccc1C(=O)NCc1nnnn1-c1ccc(C)c(C)c1,nt,8%,nt,nt,1%
CC(=O)N1CCc2nc3sc(C(=O)c4ccc(F)cc4)c(N)c3c(C(F)(F)F)c2C1,nt,-10%,nt,nt,3%
O=c1c2ccc(Cl)cc2[nH]c(=S)n1CCC1=CCCCC1,0%,16%,1.3µM*,2.5µM*,-4%
Cc1ccc2nc(-c3cccc(N)c3)[nH]c2c1,-9%,?,7.9µM*,8.9µM*,-6%
Cc1ccc(NC(=S)NC(=O)c2c(-c3ccccc3Cl)noc2C)cc1,-3%,-57%,4µM*,11µM*,12%
Nc1ccccc1S(=O)(=O)Nc1cccc2cccnc12,nt,nt,1.6µM*,2.2µM*,nt
O=[N+]([O-])c1cccc(C2=NC(c3ccccc3)CO2)c1 (centres undefined),5%,52%,-1%,-12%,2%
O=c1[nH]c2ccc(NC(=S)Nc3ccc(F)cc3)cc2[nH]1,9%,1%,-64%,-1%,-1%
CCOC(=O)c1ccc(NC(=S)Nc2cccc(C)n2)cc1,8%,0%,0.89µM*,?,1.3µM*
Cc1ccn2c(CC(C)(C)C)c(-c3ccc(F)cc3)nc2c1,-4%,7.1µM*,nt,nt,-11%
O=C(NC(=S)NCCc1ccc(Cl)cc1)c1ccco1,26%,?,8.9µM*,?,?
COc1cccc(-c2nnc3n2N=C(C(C)(C)C)CS3)c1,-18%,11µM*,-15%,?,-22%
CCc1c(C)sc(NC(=S)N2CCN(C(=O)C3CCCO3)CC2)c1C(=O)OC (centres undefined),3%,7%,1%,23%,3%
CC1(C)Cc2c(sc3ncnc(N)c23)CO1,-2%,3%,-1%,1%,1%
COc1cccc2c1nc(C)c1cc(C)oc12,26%,19%,-77%,-16%,-11%
Cc1c(C(=O)NN)sc(=S)n1C,7%,-10%,11%,-14%,12%
CCS(=O)(=O)c1ncc(N(Cc2ccco2)Cc2ccccc2F)c(C(=O)Nc2cccc(Cl)c2)n1,nt,8.9µM*,nt,nt,11%
COc1cccc(/C=N/NC(=O)C(c2ccncc2)N2CCOCC2)c1 (centres undefined),1%,11%,5%,-2%,10%
